# A selection: hits, their analogues and other compounds. The true share with any hit is near 27%.
# sEH activator: soluble epoxide hydrolase (human) activation | purified human sEH enzymatic activity, activator screen | activation, % at 2 µM | actives 0.04% (n = 91,000) | AID 717; in the data active = activation above about 37%
# CYP2C9 act: CYP2C9 (human) activation; recombinant CYP2C9, luciferin-H conversion, luminescence; active compounds read high; factor 1 = untreated enzyme, 0 = blocked; activation factor at 5 µM; actives 1.4% (n = 96,000); P11712;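 active = activation factor of 2 or more for CYP2C9 at a 5 µM dose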;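 note: 0 = sulfaphenazole-blocked wells and 1 = vehicle-only wells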
# Target sequence (P11712 whole entry, looked up): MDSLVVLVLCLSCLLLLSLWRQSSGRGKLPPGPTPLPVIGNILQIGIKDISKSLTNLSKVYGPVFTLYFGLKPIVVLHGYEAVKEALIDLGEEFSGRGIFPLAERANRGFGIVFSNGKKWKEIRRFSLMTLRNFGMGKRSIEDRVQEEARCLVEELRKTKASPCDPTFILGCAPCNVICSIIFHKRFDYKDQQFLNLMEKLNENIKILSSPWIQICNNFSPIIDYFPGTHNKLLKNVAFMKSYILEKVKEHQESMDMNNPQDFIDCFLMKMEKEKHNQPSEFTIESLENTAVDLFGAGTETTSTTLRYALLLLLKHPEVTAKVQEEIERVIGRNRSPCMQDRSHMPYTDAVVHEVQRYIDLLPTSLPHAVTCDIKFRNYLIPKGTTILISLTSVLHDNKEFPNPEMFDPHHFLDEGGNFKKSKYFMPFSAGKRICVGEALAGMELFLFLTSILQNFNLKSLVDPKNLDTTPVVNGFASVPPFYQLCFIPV
# sEH inhibitor: soluble epoxide hydrolase (human) inhibition | P34913 | AID 707 | inhibition, % at 2 µM | recombinant human sEH enzymatic activity assay | actives 0.34% (n = 91,000); in the data active = inhibition above about 80%
# CYP2C19 activ: cytochrome P450 2C19 (human) activation | P33261 | 96,000 tested, under 10 active | activation factor at 5 µM | AID 1025 | recombinant CYP2C19, luciferin-H EGE luminescence; active compounds read high; 0 = fully inhibited enzyme, 1 = untreated enzyme;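 active = activation factor of at least 2 at 5 µM in the primary screen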;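 note: 0 = wells with 2.5 mM tranylcypromine and 1 = vehicle-only wells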
# CYP2C19 inh: human CYP2C19 inhibition; inhibition, % at 5 µM; actives 21% (n = 96,000); AID 778; P33261; CYP2C19 Supersomes, luciferin-H EGE luminescence, 30 min;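 active = CYP2C19 inhibition above a set limit at 5 µM in the primary screen, cut at about 50% in these data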;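 note: plate controls were negative control wells for no effect and 2.5 mM tranylcypromine positive control for full effect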
# CYP2C9 inhib: blocks human cytochrome P450 2C9; inhibition, % at 5 µM; actives 20% (n = 96,000); P11712; CYP2C9 Supersomes, luciferin-H conversion, luminescence;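 active = blocking of liver enzyme CYP2C9 beyond about 50% at 5 µM, limit read from the data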
# Starred values were filed as active, the others as inactive; x = no result given.
SMILES,sEH activator,CYP2C9 act,sEH inhibitor,CYP2C19 activ,CYP2C19 inh,CYP2C9 inhib
CN(C)c1ccc(-c2nn3c(-c4ccc(Cl)cc4)nnc3s2)cc1,x,0.7,x,0.8,20,31
O=C(Nc1c(C(=O)NCc2ccco2)cnn1-c1ccccc1)c1ccc(F)cc1,x,0.6,x,0.6,43,42
O=C(NCCN1CCN(c2ccccc2)CC1)C1CCN(S(=O)(=O)N2CCOCC2)CC1,-1,0.9,3,1,3,10
CC1CCC(NC(=O)CC2Oc3ccccc3NC2=O)CC1 (stereo not given),-13,2.3*,16,0.9,12,-129
CCOC(=O)C(C)n1nc(/C=C/c2ccccc2)ccc1=O (stereo not given),-11,0.3,11,0.7,28,71*
Cc1ccc(C(=O)N2CC3(C(C)C)CN(C(=O)c4ccc(C)cc4)CC(C(C)C)(C2)C3=O)cc1,16,0.9,-14,0.9,11,6
CCOC(=O)c1cnn(-c2nc(SC)nc3sc4c(c23)CCC4)c1N,-6,0.9,11,0.9,5,10
Cc1ccc(OCCCOc2cccc3cccnc23)cc1C,2,2.8*,-3,0.3,72*,-183
O=C(Cn1nnc2c(cnn2-c2ccc(F)cc2)c1=O)OC1CCCCC1,1,0.5,-3,0.4,62*,46
CC1(C)Cc2ccccc2-c2nnc(-c3ccccn3)n21,-12,0.9,12,1.1,-13,14
CC1=CC(C)(C)Nc2cc(C)c(C)cc21,x,0.8,x,0.1,92*,19
CC(C)CCNC(=O)c1cccc(Cl)c1,-56,0.7,56,0.4,58*,28
COc1ccc(S(=O)(=O)NCCc2csc(-c3cccnc3)n2)cc1,-1,0.4,-1,0.1,93*,60*
CCc1ccccc1NC(=O)CC(O)(C(=O)OC)C(F)(F)F (stereo not given),5,0.8,-2,0.5,48,23
Cn1c(=O)c2c(SCC(=O)Nc3ccc4c(c3)OCCO4)nc(CC(C)(C)C)nc2n(C)c1=O,x,0.3,x,0.4,59*,74*
Cn1c(NCc2c(O)ccc3ccccc23)nc2ccccc21,7,1.1,-8,1,3,-6
COc1ccc(OC)c(C2C(C#N)=C(N)Oc3c2c(C)nn3-c2cccc(Cl)c2)c1 (stereo not given),0,0,-2,0.2,83*,98*
COc1cc(C=O)ccc1OCCOCCOc1ccc(Cl)cc1,4,0.9,-2,0.9,11,11
CC(C)(C)n1[nH]c2c3c(ccc2c1=O)C(=O)c1ccccc1C3=O,-3,0.6,1,0.7,30,43
O=C(Nc1ccccc1)N(CCN1CCOCC1)Cc1cccc(Cl)c1,16,0.2,-17,0.2,79*,84*
O=C(COC(=O)c1ccccc1Oc1ccccc1)NCc1ccco1,x,0.4,x,0.7,32,56*
CNS(=O)(=O)c1cnccc1N1CCN(c2cccc(Cl)c2)CC1,13,0.5,-11,0.4,58*,48
CCOC(=O)c1c(C=O)c(C)n(Cc2ccccc2Cl)c1C,4,0.1,-1,0,98*,94*
COc1c(S(=O)(=O)NCCN2CCOCC2)ccc(Cl)c1Cl,0,1.8,0,0.2,80*,-83
Cc1ccc2c(c1)CCCN2C(=O)c1cc2ccccc2oc1=O,13,2.8*,-10,0.6,41,-176
SMILES,sEH activator,CYP2C9 act,sEH inhibitor,CYP2C19 activ,CYP2C19 inh,CYP2C9 inhib
O=[N+]([O-])c1cc(-c2nnc(C34CC5CC(CC(C5)C3)C4)o2)cc([N+](=O)[O-])c1,-6,1.1,8,1.1,-7,-8
CCc1[nH]c(=O)c(C#N)c2c1CSC(C)(C)C2,-3,x,3,x,x,x
CCOC(=O)CSc1nnc2n(Cc3ccccc3)c(=O)c3c4c(sc3n12)CCC4,15,0.6,-14,0.8,17,37
CCN(CC)S(=O)(=O)c1ccc(F)c(C(=O)NCCC(C)C)c1,-58,x,58,x,x,x
Cc1ccccc1C(O)c1ccncc1 (stereo not given),0,0.3,-1,0.3,68*,74*
O=C(NCc1cccnc1)NC1(C(F)(F)F)Oc2ccc(Cl)cc2O1 (stereo not given),0,0.4,-3,0.1,91*,58*
OC1CC(c2ccco2)NC2(CCCCC2)C1 (stereo not given),x,1.3,x,1.2,-18,-26
CCc1ccc(N2CC(C(=O)Nc3ccccc3F)CC2=O)cc1 (stereo not given),x,0.2,x,0.5,46,82*
Cc1cccc2c1NC(=O)C2(c1ccc(O)cc1)c1ccc(O)cc1,-10,0.2,8,0.4,60*,79*
CCOC(=O)CCCOC(=O)c1ccc(S(=O)(=O)N(C)C)cc1,15,x,-11,x,x,x
C/C=C/Cn1c(Br)nc2c1c(=O)n(C)c(=O)n2C,-3,1,2,1,0,4
O=C(CSc1ccccc1)Nc1ccccc1C(=O)O,7,0.7,-6,1,1,33
CC(=O)c1ccc(NS(=O)(=O)c2cccc(C)c2)cc1,-8,0,10,0,99*,95*
O=C(Nc1ccccc1)N1CC=C(c2ccccc2)CC1,-19,0.8,21,0.7,33,19
COc1ccc(C(C(=O)NC2CCCCC2)N(CC2CCCO2)C(=O)C2COc3ccccc3O2)cc1OC (stereo not given),-1,x,1,x,x,x
CCOC(=O)C1=C(C)NC(=O)NC1/C(C)=C/c1ccccc1 (stereo not given),x,0.3,x,0.2,78*,69*
Cc1cc2ncn(/N=C/c3ccc([N+](=O)[O-])o3)c2cc1C,7,0.7,-10,0.9,12,34
C=CCn1c(C)c(C(C)=O)c(N2CCN(c3ccccc3)CC2)nc1=S,-8,0.9,11,0.9,9,12
COC(=O)Nc1ccc(S(=O)(=O)N2c3ccccc3CCC2C)cc1 (stereo not given),x,0.6,x,0.7,27,39
CCN(CC)C(C(=O)Nc1ccc(C(C)C)cc1)c1ccc2c(c1)OCO2 (stereo not given),38*,0.7,-38,0.9,14,29
CCS(=O)(=O)NCc1ccc2c(c1)cc(C)n2C,8,0.4,-10,0.5,54*,60*
Cc1ccc2c(c1)c1ncnc(N3CCC4(CC3)OCCO4)c1n2C,3,0.4,-3,0.9,12,62*
FC(F)(F)c1cccc(NC(=S)NNC(=S)NCc2ccccc2)c1,-20,0.2,20,0.9,12,75*
